Data taken from PubChem BioAssay (Tox21).
Unmarked numbers belong to inactive results. Inconclusive results are not listed. Entries that show only a call come without a potency. Calls of active or inactive are those of the source. Unless noted, the call rests on the fitted dose curve; in most records, active means well fitted curve in the direction sought with a large enough effect in the repeat runs; inconclusive means weak or mixed curves; inactive means no such curve, though single readings can be large; an effect the other way counts as inactive or inconclusive.

Columns and labels:
[1] = qHTS RealTime-Glo MT Cell Viability Assay in HEK293 cells - 8 hour (AID 1224887); further: nearly all actives have a fitted effect of over 50% in size; further: potency means the concentration at half of the fitted maximal effect
Outline: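 Nonlytic bioluminescent viability monitoring. HEK293 at 600 cells/well with reagent; 5 h settle; compound transfer by pintool; plates held at 37 C and read at set time points.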

[2] = A CellTox Green Cytotoxicity Assay to monitor cytotoxicity in HEK293 cells - 16 hour (AID 1224888); further: nearly all actives have a fitted effect of over 35% in size; further: potency means the concentration at half of the fitted maximal effect
Outline: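 Cytotoxicity was tracked continuously in HEK293 cells by a DNA-binding dye excluded from viable cells. Compounds were transferred in DMSO 5 h after seeding; fluorescence was recorded at intervals up to 40 h.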

[3] = qHTS RealTime-Glo MT Cell Viability Assay in HepG2 cells - 0 hour (AID 1224889); further: nearly all actives have a fitted effect of over 50% in size
Outline: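 Cell number in HepG2 cultures estimated from NanoLuc luminescence generated by metabolic reduction of a prosubstrate by living cells. The homogeneous, nonlytic format allowed repeated reads at 0, 8, 16, 24, 32 and 40 h of compound exposure.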

[4] = A CellTox Green Cytotoxicity Assay to monitor cytotoxicity in HepG2 cells - 8 hour (AID 1224890); further: nearly all actives have a fitted effect of over 45% in size; further: potency means the concentration at half of the fitted maximal effect
Outline: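 Real-time, homogeneous cytotoxicity readout: dead-cell DNA staining by CellTox Green in HepG2 monolayers, fluorescence measured at timed intervals up to 40 h of continuous compound exposure.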

[5] = qHTS assay to identify small molecule antagonists of the androgen receptor (AR) signaling pathway using the MDA cell line in the presence of 0.5 nM R1881 - cell viability counter screen (AID 1259242); further: nearly all actives have a fitted effect of over 45% in size
Outline: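 Cytotoxicity toward MDA-kb2 cells is measured by CellTiter-Fluor live-cell protease fluorescence after 16 hr compound exposure at 37C in the presence of 0.5 nM R1881 stimulator.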

[6] = molecular target: Estrogen receptor (Homo sapiens) (UniProt P03372); assay: qHTS assay to identify small molecule antagonists of the estrogen receptor alpha (ER-alpha) signaling pathway using the BG1 cell line in the presence of 0.1 nM 17-beta-estradiol (AID 1259244); further: nearly all actives have a fitted effect of over 50% in size; further: potency means the concentration at half of the fitted maximal effect
Outline: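 After 5 days in hormone-depleted medium (charcoal-stripped serum, no phenol red), VM7Luc4E2 cells were seeded, incubated 24 h, then co-treated with compound and 0.1 nM (final) estradiol for 22 h before luminescence detection.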

[7] = qHTS assay to identify small molecule HDAC inhibitors (AID 1259364); further: top concentration of the series differs between compounds; nearly all actives have a fitted effect of over 45% in size
Outline: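 Homogeneous cell-based luminescent assay of endogenous class I/II HDAC activity; HCT-116 cells, 2 h compound exposure, 30 min HDAC-Glo development at RT.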

[8] = qHTS assay to identify small molecule HDAC inhibitors - cell viability counter screen (AID 1259365); further: series mostly up to about 92 µM; nearly all actives have a fitted effect of over 50% in size
Outline: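 Cytotoxicity was gauged in wild-type HCT-116 cells after a brief 2hr treatment with DMSO-dissolved compounds at 37C and 5% CO2, using CellTiter-Glo luminescence developed for 30min at room temperature.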

[9] = qHTS assay to identify small molecule antagonists of the sonic hedgehog signaling (Shh) pathway - cell viability counter screen (AID 1259367); further: nearly all actives have a fitted effect of over 55% in size; further: potency means the concentration at half of the fitted maximal effect
Outline: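 NIH/3T3-derived Gli1-Luc reporter cells, 2,000/well, plated 4 hr before compound addition, then stimulated with conditioned medium for 24 hr at 37C. Viability measured in the same wells by CellTiter-Fluor fluorescence, reagent added at 23 hr for 1 hr.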

[10] = qHTS assay to identify small molecule agonists of the sonic hedgehog signaling (Shh) pathway (AID 1259368; calls by dose curve;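 further: NIH/3T3-derived 3T3Gli1-Luc cells carrying a stable Gli1-driven firefly luciferase reporter; series mostly up to about 92 µM; nearly all actives have a fitted effect of over 15% in size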)
Outline: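 Steps: seed 3T3 Gli1-Luc cells, incubate 4 hr at 37 C, pin-transfer compounds in DMSO alongside a positive control, incubate 24 hr, add luciferase detection reagent, wait 30 min at room temperature, read luminescence.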

[11] = qHTS assay to identify small molecule antagonists of the sonic hedgehog signaling (Shh) pathway (AID 1259369; calls by dose curve; further: nearly all actives have a fitted effect of over 45% in size; further: potency means the concentration at half of the fitted maximal effect)
Outline: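 Inhibition of Shh signalling is measured as reduced Gli1-response-element firefly luciferase output in an NIH/3T3-derived stable reporter clone stimulated with conditioned medium for 24hr.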

[12] = qHTS assay to identify small molecule agonists of the androgen receptor (AR) signaling pathway in the presence of an antagonist - cell viability counter screen (AID 1259379); further: nearly all actives have a fitted effect of over 25% in size; further: potency means the concentration at half of the fitted maximal effect
Outline: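 Fluorescence from CellTiter-Fluor, added after 15 hr and read 1 hr later, gave cell viability. Cells were MDA-kb2 exposed to compounds (15 concentrations) in the presence of 3.0uM nilutamide at 37C, 0% CO2.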

[13] = qHTS assay to identify small molecule agonists of the estrogen receptor beta (ER-beta) signaling pathway - cell viability counter screen (AID 1259380); further: nearly all actives have a fitted effect of over 30% in size; further: potency means the concentration at half of the fitted maximal effect
Outline: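 Same-well viability counter screen. Cells: ER-beta-UAS-bla HEK293T, plated 6 hr before compound, in 2% charcoal-stripped FBS. Compound exposure 16 hr, 37C; viability by CellTiter-Glo luminescence after 30 min at room temperature.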

[14] = qHTS assay to identify small molecule antagonists of the estrogen receptor alpha (ER-alpha) signaling pathway using the BG1 cell line in the presence of 0.1 nM 17-beta-estradiol - cell viability counter screen (AID 1259241); further: nearly all actives have a fitted effect of over 40% in size
Outline: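 Viability in VM7Luc4E2 cells after 22 hr compound exposure under 0.1 nM 17beta-estradiol stimulation, by CellTiter-Fluor.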

[15] = qHTS assay to identify small molecule agonists of the sonic hedgehog signaling (Shh) pathway - cell viability counter screen (AID 1259366); further: nearly all actives have a fitted effect of over 50% in size
Outline: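 Stable Gli1-Luc NIH/3T3 clone, 2,000 cells/well. Compound exposure 24hr at 37C. Read-out: CellTiter-Fluor fluorescence.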

[16] = molecular target: Estrogen receptor beta (Homo sapiens) (UniProt Q92731); assay: qHTS assay to identify small molecule agonists of the estrogen receptor beta (ER-beta) signaling pathway (AID 1259377; active means well fitted activation curve with a large enough effect in the signal ratio in the repeat runs, not every such curve was filed as active; the % refers to the signal ratio)
Outline: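 Measured by fluorescence intensity from a B/G FRET beta-lactamase substrate (2 h, room temperature) in ER-beta-UAS-bla HEK293T cells treated with DMSO-dissolved compounds for 16 hr at 37C and 5% CO2.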

[17] = molecular target: Estrogen receptor beta (Homo sapiens) (UniProt Q92731); assay: qHTS assay to identify small molecule antagonists of the estrogen receptor beta (ER-beta) signaling pathway (AID 1259378; active means well fitted inhibition curve with a large enough effect in the signal ratio in the repeat runs, not every such curve was filed as active; the % refers to the signal ratio; further: potency means the concentration at half of the fitted maximal effect)
Outline: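 ER-beta-UAS-bla HEK293T cells in 2% charcoal-stripped FBS medium treated with compound plus 1nM final 17-beta-estradiol for 16 hr at 37C. Beta-lactamase reporter read by FRET substrate fluorescence after 2 hours at room temperature.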

[18] = molecular target: Androgen receptor (Homo sapiens) (UniProt P10275); assay: qHTS assay to identify small molecule antagonists of the androgen receptor (AR) signaling pathway using the MDA cell line in the presence of 0.5 nM R1881 (AID 1259243); further: nearly all actives have a fitted effect of over 50% in size; further: potency means the concentration at half of the fitted maximal effect
Outline: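 Steps: seed MDA-kb2 cells, incubate 5 hr at 37C; pin-transfer compounds in DMSO; add R1881 to 0.5 nM final; incubate 16 hr; add ONE-Glo, wait 30 min at room temperature; read luminescence.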

[19] = qHTS assay to identify small molecule phospholipidosis (PLD) inducers (AID 1259344; active means well fitted curve in the direction sought with a large enough effect; an effect the other way counts as inactive or inconclusive)
Outline: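 HepG2 cells, 900/well, treated with compound plus LipidTOX Red for 24 h at 37 C; amiodarone positive and DMSO negative controls. Fixed with paraformaldehyde/Hoechst, then high-content imaging scored LipidTOX pit count and integrated intensity per well and per cell.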

Sequence of Androgen receptor (Homo sapiens) (P10275 whole entry, looked up): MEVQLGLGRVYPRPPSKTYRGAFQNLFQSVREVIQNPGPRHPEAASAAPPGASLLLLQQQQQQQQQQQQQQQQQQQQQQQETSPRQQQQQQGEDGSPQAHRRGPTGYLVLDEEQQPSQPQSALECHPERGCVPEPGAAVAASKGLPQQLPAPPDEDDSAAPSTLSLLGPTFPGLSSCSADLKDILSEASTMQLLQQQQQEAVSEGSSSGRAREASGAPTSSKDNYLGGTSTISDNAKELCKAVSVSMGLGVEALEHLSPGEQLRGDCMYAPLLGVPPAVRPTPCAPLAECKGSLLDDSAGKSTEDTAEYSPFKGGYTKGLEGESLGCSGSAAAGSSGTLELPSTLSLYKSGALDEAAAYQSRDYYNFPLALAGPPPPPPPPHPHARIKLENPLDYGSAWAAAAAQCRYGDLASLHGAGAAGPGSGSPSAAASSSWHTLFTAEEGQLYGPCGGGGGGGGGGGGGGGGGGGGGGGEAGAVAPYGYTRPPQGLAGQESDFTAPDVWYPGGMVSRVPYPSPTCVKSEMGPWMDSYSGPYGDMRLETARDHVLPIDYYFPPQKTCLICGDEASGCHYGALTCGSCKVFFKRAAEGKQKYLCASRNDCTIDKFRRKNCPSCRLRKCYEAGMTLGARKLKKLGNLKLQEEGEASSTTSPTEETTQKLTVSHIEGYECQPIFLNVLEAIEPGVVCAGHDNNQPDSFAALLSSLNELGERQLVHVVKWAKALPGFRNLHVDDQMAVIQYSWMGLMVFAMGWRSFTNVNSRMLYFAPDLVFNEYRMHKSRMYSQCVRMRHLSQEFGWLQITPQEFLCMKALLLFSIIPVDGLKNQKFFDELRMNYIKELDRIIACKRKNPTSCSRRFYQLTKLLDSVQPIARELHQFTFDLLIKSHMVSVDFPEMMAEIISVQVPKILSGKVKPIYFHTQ
Sequence of Estrogen receptor (Homo sapiens) (P03372 whole entry, looked up): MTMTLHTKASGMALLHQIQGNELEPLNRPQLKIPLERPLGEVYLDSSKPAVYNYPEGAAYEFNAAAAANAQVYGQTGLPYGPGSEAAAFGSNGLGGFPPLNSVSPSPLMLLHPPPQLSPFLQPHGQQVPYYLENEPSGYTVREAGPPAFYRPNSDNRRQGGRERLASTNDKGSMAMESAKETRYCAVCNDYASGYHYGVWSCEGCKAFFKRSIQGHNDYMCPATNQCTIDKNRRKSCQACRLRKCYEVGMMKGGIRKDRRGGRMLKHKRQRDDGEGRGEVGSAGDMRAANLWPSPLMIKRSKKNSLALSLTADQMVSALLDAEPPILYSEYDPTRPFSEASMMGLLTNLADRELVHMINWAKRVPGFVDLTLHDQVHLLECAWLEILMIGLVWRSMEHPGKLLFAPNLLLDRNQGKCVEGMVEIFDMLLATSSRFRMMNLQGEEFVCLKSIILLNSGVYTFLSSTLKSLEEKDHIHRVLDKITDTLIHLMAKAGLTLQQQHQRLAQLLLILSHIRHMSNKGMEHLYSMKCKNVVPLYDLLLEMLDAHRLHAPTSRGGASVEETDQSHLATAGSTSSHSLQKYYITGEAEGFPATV
Sequence of Estrogen receptor beta (Homo sapiens) (Q92731 whole entry, looked up): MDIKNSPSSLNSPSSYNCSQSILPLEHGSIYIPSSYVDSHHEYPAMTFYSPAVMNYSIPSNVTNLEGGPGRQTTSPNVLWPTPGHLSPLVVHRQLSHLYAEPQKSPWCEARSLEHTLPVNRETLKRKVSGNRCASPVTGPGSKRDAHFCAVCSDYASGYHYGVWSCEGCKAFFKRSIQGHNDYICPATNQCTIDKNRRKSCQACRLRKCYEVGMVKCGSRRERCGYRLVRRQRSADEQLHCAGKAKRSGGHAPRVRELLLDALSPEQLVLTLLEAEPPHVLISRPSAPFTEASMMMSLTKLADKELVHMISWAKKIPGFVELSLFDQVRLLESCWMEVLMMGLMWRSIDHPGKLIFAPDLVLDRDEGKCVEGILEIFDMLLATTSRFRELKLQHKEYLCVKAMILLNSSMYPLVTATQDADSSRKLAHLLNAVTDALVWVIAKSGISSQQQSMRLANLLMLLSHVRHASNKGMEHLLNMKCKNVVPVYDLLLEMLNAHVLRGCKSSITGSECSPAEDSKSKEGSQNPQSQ

SMILES	Potency [1]	Potency [2]	Potency [3]	Potency [4]	Potency [5]	Potency [6]	Potency [7]	Potency [8]	Potency [9]	Potency [10]	Potency [11]	Potency [12]	Potency [13]	Potency [14]	Potency [15]	outcome [16]	Potency [17]	Potency [18]	Potency [19]
Oc1cccc2c(O)cccc12	inactive	inactive	inactive	inactive	inactive	54.5 µM (active)	inactive	inactive	30.6 µM (active)	inactive	10.9 µM (active)	inactive	61.1 µM (active)						
SC1CCCCC1	inactive	inactive	inactive	inactive	inactive		inactive	inactive	inactive	inactive	inactive	inactive	inactive	inactive	inactive	inactive	inactive		
C=C1C(CCl)(CCl)C2(Cl)C(Cl)C(Cl)C1(Cl)C2(Cl)Cl (stereo unspecified)	43.1 µM (active)		inactive	inactive	inactive		inactive	inactive	inactive	inactive			48 µM (active)	inactive			27 µM (active)	48 µM (active)	inactive
C=CC(=O)OCC(Br)CBr (stereo unspecified)	inactive	inactive		inactive	inactive	inactive	inactive	inactive	inactive	inactive		inactive	inactive		inactive	inactive	inactive	inactive	
Nc1ccc(Oc2cccc(Oc3ccc(N)cc3)c2)cc1	inactive	inactive		inactive	inactive	8.63 µM (active)	inactive	inactive		inactive	8.63 µM (active)	inactive		inactive	inactive	inactive			
CCc1ncnc2cc(OC)c(OC)cc12																			inactive
Cc1ccc(C2OC[C@@H]3OC(c4ccc(C)cc4)O[C@H]([C@H](O)CO)[C@@H]3O2)cc1 (stereo partly specified)			inactive	inactive	inactive	inactive	inactive	inactive	inactive	inactive	inactive	inactive	inactive	inactive	inactive			inactive	
Cc1cc(C)c(O)c(C(C)(C)C)c1	inactive		inactive	inactive	inactive	inactive	inactive	inactive	inactive	inactive	inactive	inactive			inactive	inactive	inactive	inactive	
C1=CCCC1				inactive	inactive	inactive	inactive	inactive	inactive	inactive	inactive	inactive		inactive	inactive			inactive	
O=C1c2ccccc2C(=O)c2c(Cl)cccc21		inactive	inactive	inactive	inactive	inactive		inactive	inactive	inactive	inactive	inactive		inactive	inactive				
CCCCN(CCCC)C(=S)[S-].CCCCN(CCCC)C(=S)[S-].[Zn+2]																			inactive
O=C1OC2(c3ccccc31)c1ccc(O)c(Br)c1Oc1c2ccc(O)c1Br		21.9 µM (active)		12.3 µM (active)			inactive	inactive		inactive	inactive	61.1 µM (active)	inactive	inactive					
O=C1CCC(=O)N1		inactive	inactive	inactive	inactive	inactive	inactive	inactive	inactive	inactive	inactive	inactive	inactive	inactive	inactive	inactive	inactive	inactive	
CCCCC/C=C\C=C\C(=O)OCC		inactive	inactive	inactive	inactive	inactive	inactive	inactive		inactive			50.6 µM (active)				inactive		
CCC(NC(C)C)C(O)c1ccc(O)c(O)c1 (stereo unspecified)																			inactive
CNCC(=O)N[C@@H](CCCN=C(N)N)C(=O)N[C@H](C(=O)N[C@@H](Cc1ccc(O)cc1)C(=O)N[C@H](C(=O)N[C@@H](Cc1cnc[nH]1)C(=O)N1CCC[C@H]1C(=O)N[C@@H](C)C(=O)O)C(C)C)C(C)C																			inactive
CCOc1ccc([N+](=O)[O-])cc1				inactive	inactive	inactive	inactive	inactive	inactive	inactive						inactive	9.83 µM (active)		
C1CCSC1		inactive	inactive	inactive	inactive	inactive	inactive	inactive	inactive	inactive	inactive	inactive			inactive				
O=C(NCc1ncc(C(F)(F)F)cc1Cl)c1c(Cl)cccc1Cl		inactive	inactive	inactive			inactive	inactive	inactive	inactive	inactive	17.2 µM (active)		inactive	inactive	inactive			
